Growth data for seven compounds are collected here from PubChem BioAssay (NCI).

Each structure is given as a SMILES string. Compounds without any hit were thinned out: in the full panel of roughly 83,000, 20% have a hit.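 Cell lines were cultured in 96-well plates, exposed to a single compound concentration, and assessed for percent growth 48 hours later.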 A number with no mark means an inactive call. Activity calls are given as the source filed them. How the source made its calls: active means growth percent below 10; inactive means the rest.

What all share (assay): NCI-60 one-dose screen, 48 h (100 = growth as untreated, 0 = no growth, -100 = all killed)
Common to all, as to conditions: 10 µM unless noted

Experiment [1] has as its system DU-145 prostate.
Experiment [2] has as its system K-562 leukemia.
The test system of experiment [3] is MALME-3M melanoma.
In experiment [4] the test system is MDA-MB-231 breast.
Experiment [5] concerns RXF 393 renal.
The subject of experiment [6] is SF-268 CNS.
For experiment [7], the system named is SF-295 CNS.
Experiment [8] relates to SF-539 CNS.
In experiment [9] the test system is UACC-257 melanoma.
For experiment [10], the system named is M14 melanoma.
The subject of experiment [11] is HCT-15 colon.
For experiment [12], the system named is HT29 colon.
For experiment [13], the system named is SNB-75 CNS.
Experiment [14] has as its system SNB-19 CNS.
The subject of experiment [15] is U251 CNS.
The subject of experiment [16] is PC-3 prostate.
In experiment [17] the test system is SK-MEL-5 melanoma.
In experiment [18] the test system is UACC-62 melanoma.
Experiment [19] concerns SK-MEL-28 melanoma.
Experiment [20] concerns LOX IMVI melanoma.

As for `CCCCCOC(=O)c1c(C)[nH]c(/C=C2\N=C(c3ccc[nH]3)C=C2OC)c1C`, the growth in [1] is 27.4%; in experiment [2], -6.07% (active); in experiment [3], -61.3% (active); in [4] it was -48.5% (active); in experiment [5], -47.3% (active); in experiment [6], 14.9%. Moreover, the growth was -37.2% (active) in experiment [7]; -41.6% (active) in experiment [8]; -20.1% (active) in experiment [9]; -70.4% (active) in [10]; -28.8% (active) in [11]; -28% (active) in experiment [12]. Moreover, the growth in experiment [13] was -28.1% (active); in experiment [14], 21.2%; in experiment [15], -24.1% (active); in experiment [16], 12.3%; in [17], -100% (active); in experiment [18], -70.9% (active). Moreover, the growth in experiment [19] was -45.8% (active).
For `c1ccc2cc(C[n+]3ccn(CCCCCCCCCCn4cc[n+](Cc5ccc6ccccc6c5)c4)c3)ccc2c1`, the growth was 28.4% in experiment [1]; 8.6% (active) in experiment [2]; -20.4% (active) in [3]; 16.5% in experiment [4]; 9.07% (active) in experiment [5]; 13.7% in [6]. Also, the growth was 16.5% in experiment [7]; 10.4% in experiment [8]; -13.8% (active) in [9]; 31.8% in experiment [10]; 50.5% in [11]; -32.5% (active) in experiment [12]. Besides, the growth in experiment [13] is -1.15% (active); in [14] it was 22.8%; in experiment [15] it was 11.7%; in [16] it was 7.04% (active); in [17], -56.4% (active); in experiment [18], 16.9%. Also, the figures for the growth in experiment [20] and in experiment [19] were -53.9% (active) and 20.6%, respectively.
For the compound `CCCCCCC12CCC(=O)N1CCc1cncn12` (stereo unspecified), the growth in experiment [1] was 109%; in experiment [2] it was 100%; in [3], 120%; in [4] it was 110%; in experiment [5], 92.4%; in [6] it was 120%. The growth in experiment [7] was 105%; in experiment [8], 106%; in [9], 101%; in experiment [10], 113%; in [11], 102%; in [12], 100%. The growth is 116% in experiment [13]; 105% in experiment [14]; 100% in experiment [15]; 98.3% in [16]; 99.1% in experiment [17]; 95.6% in experiment [18]. Moreover, the growth in experiment [20] was 102%; in experiment [19] it was 112%.
Consider `O=C(Nc1cccc(Cl)c1)Nc1cccc(Cn2c(=O)[nH]c3ccc(Oc4ncccn4)cc3c2=O)c1`, for which the growth was 37.3% in experiment [1]; 26.3% in experiment [2]; 58.9% in [3]; 53.4% in [4]; 67.5% in [5]; 30.8% in experiment [6]. Besides, the growth in experiment [7] was 36.2%; in experiment [8] it was 62.8%; in experiment [9], 23.7%; in experiment [10], 53%; in [11], 80.6%; in experiment [12], 38.8%. In addition, the growth is 57.8% in [13]; 55.6% in experiment [14]; 31.3% in [15]; 36.5% in experiment [16]; 25.5% in experiment [17]; 49.3% in [18]. Further, the growth in experiment [20] was 49.7%; in [19] it was 59.1%.
`CC1=NC2=Nn3c(c4cnn(-c5ccccc5)c4n/c3=N\N)NN2C(c2ccccc2)=C1`: the growth in experiment [1] is 105%; in [2], 102%; in experiment [3] it was 87.9%; in experiment [4], 88.7%; in experiment [5], 74%; in [6] it was 96.1%. Moreover, the growth was 90.7% in [7]; 94.7% in experiment [8]; 101% in [9]; 93.1% in experiment [10]; 99% in [11]; 98.6% in [12]. Moreover, the growth was 67% in experiment [13]; 98.4% in [14]; 99% in experiment [15]; 90.5% in experiment [16]; 91% in [17]; 92% in experiment [20]. The growth in experiment [19] was 102%.
For `CS(=O)(=O)Nc1cc(-c2ccc3ncnc(Nc4ccc5c(cnn5Cc5ccc(F)cc5)c4)c3c2)cnc1Cl`, the growth is 62.1% in experiment [1]; 48.5% in experiment [2]; -4.18% (active) in experiment [3]; 32.9% in experiment [4]; 9.93% (active) in experiment [5]; 14.9% in experiment [6]. Further, the growth was 66.1% in experiment [7]; 27.5% in [8]; 50% in experiment [9]; 36.8% in experiment [10]; 82.1% in experiment [11]; 53.3% in [12]. Moreover, the growth was -10.1% (active) in [13]; 47% in [14]; 37.2% in experiment [15]; 38.2% in [16]; 13.9% in experiment [17]; 21% in [18]. The growth in [19] was 16.7%.
In the case of `O=C(Nc1ccc(Oc2cccc(Cl)c2)c(Cl)c1)c1cccnc1`, the growth in [1] is 16.1%; in experiment [2], 11.1%; in experiment [3] it was 50.1%; in [4], 59%; in experiment [5] it was -0.145% (active); in [6], 53.4%. Moreover, the growth in experiment [7] was 41.4%; in experiment [8], -8.37% (active); in experiment [9], 64.2%; in [10], 21.8%; in [11], 36.8%; in experiment [12], 8.57% (active). For the same compound, the growth in experiment [13] is -23.2% (active); in [14] it was 41.3%; in experiment [15], 23.9%; in [16], 14.9%; in [17], 14.5%; in experiment [20], 51.7%. Further, the growth in experiment [19] was 63.8%.
